Our source for the growth values is PubChem BioAssay (NCI).

Test systems include BT-549 breast; MDA-MB-435 melanoma; SW-620 colon; MCF7 breast; HCT-116 colon; HCC-2998 colon; KM12 colon.
Holding throughout (assay): NCI-60 one-dose screen, 48 h (100 = growth as untreated, 0 = no growth, -100 = all killed)
Common to all, as to conditions: 10 µM unless noted

The panel holds about 83,000 compounds, 20% with a hit somewhere; the sample as a whole holds those more often.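 A percent growth of 40 corresponds to 60% growth inhibition; 0 means no net growth; -100 means all cells died. Active threshold: below 10.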 Values without a mark were called inactive. Activity calls are given as the source filed them.

Consider `CCOC(=O)c1ccc(Nc2ncnc3ccc(NC(=O)c4ccccc4)cc23)cc1`, for which the growth was 86.5% with BT-549 breast; 91.1% in the test with MDA-MB-435 melanoma; 96% in the test with SW-620 colon; 75.7% in the test with MCF7 breast; 91.4% with HCT-116 colon; 97.3% with HCC-2998 colon. Further, the growth in the test with KM12 colon is 75.2%.

With `Nc1c(C(=O)Nc2cccc3ccccc23)sc2nc3c(cc12)CCCCCC3`, the growth was 32% in the test on BT-549 breast; -39.3% (active) in the test on MDA-MB-435 melanoma; 22.4% with SW-620 colon; 20.6% in the test with MCF7 breast; 7.05% (active) in the test on HCT-116 colon; 43.3% in the test with HCC-2998 colon. In addition, in the test with KM12 colon, the growth was 21.9%.

Take `CCCn1cc(/C=N\N=C2\C(=O)Nc3ccc(C)cc32)c2ccccc21`: the growth in the test with BT-549 breast is 63.5%; with MDA-MB-435 melanoma, -26.6% (active); in the test with SW-620 colon, 36.7%; with MCF7 breast, 8.92% (active); in the test with HCT-116 colon, 39.9%; in the test with HCC-2998 colon it was 47%. The growth in the test on KM12 colon is 59.9%.

For the compound `Cc1cccc(NC(=O)c2sc3nc4c(cc3c2N)CN(Cc2ccccc2)CC4)c1C`, the growth is 54% in the test with BT-549 breast; -25.2% (active) with MDA-MB-435 melanoma; 24.3% in the test on SW-620 colon; 22.4% with MCF7 breast; 29.2% with HCT-116 colon; 55.8% in the test on HCC-2998 colon. Further, the growth in the test on KM12 colon was 25.7%.

In the case of `C=C(C)[C@@H]1CCC=C2CC[C@]3(C)[C@H](CC[C@@H]4[C@@]5(C)CCCNC(C)(C)[C@@H]5CC[C@]43C)[C@H]21`, the growth in the test with BT-549 breast is 89.2%; with MDA-MB-435 melanoma, 16.8%; with SW-620 colon it was -50.2% (active); with MCF7 breast it was 0.921% (active); in the test on HCT-116 colon, -54.8% (active); in the test on HCC-2998 colon it was 5.32% (active). The growth with KM12 colon is 19.9%.

For the compound `COC1=CC2C=C(C3N(c4ccccc4)NC(=O)[C@@H]4CCCN34)C(=O)NC2C=C1` (some centres not stated), the growth in the test on BT-549 breast was 97.4%; in the test with MDA-MB-435 melanoma, 97%; with SW-620 colon, 105%; with MCF7 breast, 94.1%; in the test on HCT-116 colon, 93.8%; in the test on HCC-2998 colon, 94.8%. In addition, the growth with KM12 colon was 100%.

For the compound `NS(=O)(=O)c1ccc(-n2nc(-c3ccccc3)ccc2=O)cc1`, the growth is 123% in the test with BT-549 breast; 113% with MDA-MB-435 melanoma; 108% with SW-620 colon; 96% in the test on MCF7 breast; 102% with HCT-116 colon; 108% in the test on HCC-2998 colon. Also, in the test with KM12 colon, the growth is 99.6%.

On to `COC(=O)c1ccc2c(c1)n(Cc1ccc3ccccc3c1)c[n+]2Cc1ccc2ccccc2c1`, for which the growth with BT-549 breast was 56.7%; with MDA-MB-435 melanoma it was 4.2% (active); in the test with SW-620 colon it was 37.6%; in the test on MCF7 breast it was 29.2%; in the test on HCT-116 colon, 32%; in the test with HCC-2998 colon, 33.9%. For the same compound, the growth with KM12 colon is -8.69% (active).

Consider `Cc1cc(Nc2nc(SCc3ccc(C(=O)Nc4ccc(F)cc4N)cc3)nn3cccc23)n[nH]1`, for which the growth in the test with BT-549 breast is 27%; in the test with MDA-MB-435 melanoma, 12.8%; in the test with SW-620 colon, 23.9%; with MCF7 breast, 23.5%; with HCT-116 colon it was 10.1%; in the test on HCC-2998 colon, 23.9%. Besides, the growth in the test on KM12 colon was 7.02% (active).

Regarding `C#Cc1ccccc1NC(=O)c1sc2nc3c(cc2c1N)CCCCC3`, the growth with BT-549 breast was 96.4%; in the test with MDA-MB-435 melanoma, 95.1%; with SW-620 colon it was 102%; in the test on MCF7 breast it was 81.5%; in the test with HCT-116 colon, 109%; with HCC-2998 colon it was 105%. Further, the growth in the test with KM12 colon was 102%.

As for `COC(=O)c1nc(-c2ccccc2)oc1S(=O)(=O)n1nc(-c2ccccc2)cc1N`, the growth in the test on BT-549 breast is 82.2%; in the test with MDA-MB-435 melanoma, 63.6%; in the test on SW-620 colon it was 10.9%; in the test on MCF7 breast, 80.9%; in the test with HCT-116 colon, 84.8%; with HCC-2998 colon, 108%. Moreover, the growth with KM12 colon is 92.2%.

On to `Nc1c(C(=O)Nc2cccc3ccccc23)sc2nc3c(cc12)CCCCC3`, for which the growth in the test with BT-549 breast was 12.6%; in the test on MDA-MB-435 melanoma it was -32.2% (active); with SW-620 colon it was 24.3%; in the test with MCF7 breast, 17.7%; in the test on HCT-116 colon, 8.52% (active); in the test with HCC-2998 colon it was 33.1%. Further, the growth in the test on KM12 colon is 22.8%.

As to `COc1ccc2[nH]c(=O)c(/C=C/C(=O)/C=C/c3ccc(O)c(OC)c3)cc2c1`, the growth is -22.8% (active) with BT-549 breast; -30% (active) in the test with MDA-MB-435 melanoma; -24.8% (active) with SW-620 colon; 13% in the test on MCF7 breast; -86.7% (active) with HCT-116 colon; -74% (active) in the test with HCC-2998 colon. For the same compound, the growth with KM12 colon was -45% (active).

For the compound `C=CCn1c(CN2CCN(c3cc4c(cc3F)c(=O)c(C(=O)O)cn4C3CC3)CC2)n[nH]c1=S`, the growth in the test on BT-549 breast was 105%; in the test on MDA-MB-435 melanoma, 102%; with SW-620 colon, 105%; in the test with MCF7 breast, 95.7%; in the test on HCT-116 colon, 105%; with HCC-2998 colon it was 107%. In addition, the growth in the test with KM12 colon was 99.4%.

With `O=C(Nc1ccc(S(=O)(=O)NC2CCCCCC2)cc1)C(c1ccccc1)S(=O)(=O)c1ccc(F)cc1` (configuration not stated), the growth in the test with BT-549 breast was -3.97% (active); in the test with MDA-MB-435 melanoma, -17% (active); in the test on SW-620 colon it was 24.6%; in the test with MCF7 breast it was 0.0605% (active); with HCT-116 colon, 5.61% (active); in the test with HCC-2998 colon it was 15.4%. The growth in the test with KM12 colon was 5.09% (active).

`CCOC(=O)c1c(C(F)(F)F)n([O-])c2ccc(Cl)cc2[n+]1=O`: the growth is -59.6% (active) with BT-549 breast; -70.1% (active) with MDA-MB-435 melanoma; -64.7% (active) in the test on SW-620 colon; -57.6% (active) in the test with MCF7 breast; -62.8% (active) with HCT-116 colon; -90.8% (active) in the test on HCC-2998 colon. Besides, the growth with KM12 colon was -78.5% (active).
